Experimental data taken from the supplement of paper PMC10849652.
Targets with a hit are over-represented here; the source holds about 8,800 in all. About 0.5% of all pairs of compound and target were hits. Unmarked numbers belong to inactive results.

Assays:
Experiment in all cases: log2 fold change, soluble protein after heating vs DMSO (PISA); higher = thermal stabilisation; K562 lysate, 10 uM; active = over 0.2 and 3.5 SD of the protein, either way, in both replicates (recomputed)
erlotinib = compound: C#Cc1cccc(Nc2ncnc3cc(OCCOC)c(OCCOC)cc23)c1 [erlotinib]
Procedure, shortened: (§1)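 Dounce homogenisation of K562 pellets in PBS pH 7.4 with 1 mM MgCl2 produced a crude extract, used at 1 mg/mL protein. Exposure to 10 μM compound lasted 30 min, and aliquots were then heated for 3 min across 48°C-58°C, pooled and brought to 0.5% NP-40 at 4°C. The supernatant after 21,000xg for 90 min was quantified by TMTpro 16plex LC-MS/MS with channel sums equalised. Duplicate values are given as log-two fold change in thermal stability relative to solvent controls.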

[1] = compound: C/C(=N\NC(=O)C1=CC(=CC=C1)S(=O)(=O)N2CCOCC2)/C3=C(C=CC(=C3)Cl)O
Procedure, shortened: as §1

[2] = compound: C1=CC(=CC=C1C2=NC3=C(N2)C=C(C=C3)C(=O)N)OC4=CC=C(C=C4)Cl
Procedure, shortened: as §1

[3] = compound: C1=CC2=C(C=CC(=C2)/C=C\3/C(=O)NC(=NCC4=CC=CS4)S3)N=C1
Procedure, shortened: as §1

[4] = compound: C1=CC2=NC=CN=C2C=C1/C=C/3\C(=O)NC(=O)S3
Procedure, shortened: as §1

[5] = compound: C1=CC=C(C=C1)C2=NC(=C(N2)C3=CC=NC=C3)C4=CC(=C(C=C4)Cl)O
Procedure, shortened: as §1

[6] = compound: C1=CC=C2C(=C1)C3=NNC4=CC=CC(=C43)C2=O
Procedure, shortened: as §1

[7] = compound: C1CCN(C1)C(=O)NC2=CC=CC(=C2)NC3=NC=C(C(=N3)NCCC4=CN=CN4)Br
Procedure, shortened: as §1

[8] = compound: C1CN(CCC1(CC2=CC=C(C=C2)Cl)N)C3=NC=NC4=C3C=CN4
Procedure, shortened: as §1

IRAK-1-4 Inhibitor I = compound: C1COCCN1CCN2C3=CC=CC=C3N=C2NC(=O)C4=CC(=CC=C4)[N+](=O)[O-] [IRAK-1-4 Inhibitor I]
Procedure, shortened: as §1

ibrutinib = compound: C=CC(=O)N1CCC[C@@H](n2nc(-c3ccc(Oc4ccccc4)cc3)c3c(N)ncnc32)C1 [ibrutinib]
Procedure, shortened: as §1

[9] = compound: CC(=O)c1cnc2ccc(-c3cc(Cl)c(O)c(Cl)c3)nc2c1N[C@H]1CC[C@H](CN(C)C)CC1
Procedure, shortened: as §1

ralimetinib = compound: CC(C)(C)Cn1c(N)nc2ccc(-c3[nH]c(C(C)(C)C)nc3-c3ccc(F)cc3)nc21 [ralimetinib]
Procedure, shortened: as §1

[10] = compound: CC(C)(O)CC(=O)NCCn1ccc2ncnc(Nc3ccc(Oc4cccc(C(F)(F)F)c4)c(Cl)c3)c21
Procedure, shortened: as §1

[11] = compound: CC(C)C1=C2N=C(C=C(N2N=C1)NCC3=CC=CC=C3)NCCCCCCN
Procedure, shortened: as §1

[12] = compound: CC1=C(C(CC(=O)N1)C2=CC=C(C=C2)C(F)(F)F)C(=O)NC3=C(C=C4C(=C3)C=NN4)F
Procedure, shortened: as §1

[13] = compound: CC1=C(C2=C(C=C1)C(=O)C3=CC=CC=C3N2CCCN)C
Procedure, shortened: as §1

[14] = compound: CC1=C(C=C(C=C1)NC(=O)C2=CC(=CC=C2)C(C)(C)C#N)NC3=CC4=C(C=C3)N=CN(C4=O)C
Procedure, shortened: as §1

[15] = compound: CC1=C(C=C(C=C1)NC(=O)C2=CC(=CC=C2)N(C)C)NC(=O)C3=CC=C(C=C3)O
Procedure, shortened: as §1

[16] = compound: CC1=CC=C(C=C1)SC2=C3C=C(SC3=CN=C2)C(=O)N
Procedure, shortened: as §1

Sequence of UniProt Q8IZP0 (Q8IZP0 whole entry, looked up): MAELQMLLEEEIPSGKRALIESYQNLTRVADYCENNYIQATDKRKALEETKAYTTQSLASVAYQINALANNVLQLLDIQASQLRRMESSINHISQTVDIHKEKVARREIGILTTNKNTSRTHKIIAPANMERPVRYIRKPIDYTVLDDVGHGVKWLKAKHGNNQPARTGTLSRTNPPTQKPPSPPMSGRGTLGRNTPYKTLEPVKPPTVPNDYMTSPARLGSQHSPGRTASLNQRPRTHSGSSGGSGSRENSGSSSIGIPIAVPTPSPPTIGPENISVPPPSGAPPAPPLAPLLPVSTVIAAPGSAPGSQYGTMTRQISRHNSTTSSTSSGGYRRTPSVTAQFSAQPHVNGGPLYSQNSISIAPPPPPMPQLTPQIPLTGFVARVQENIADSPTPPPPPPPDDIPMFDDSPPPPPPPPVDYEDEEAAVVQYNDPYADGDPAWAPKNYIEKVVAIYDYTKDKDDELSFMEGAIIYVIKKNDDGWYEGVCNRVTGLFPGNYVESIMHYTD
Sequence of UniProt Q9BXX2 (Q9BXX2 whole entry, looked up): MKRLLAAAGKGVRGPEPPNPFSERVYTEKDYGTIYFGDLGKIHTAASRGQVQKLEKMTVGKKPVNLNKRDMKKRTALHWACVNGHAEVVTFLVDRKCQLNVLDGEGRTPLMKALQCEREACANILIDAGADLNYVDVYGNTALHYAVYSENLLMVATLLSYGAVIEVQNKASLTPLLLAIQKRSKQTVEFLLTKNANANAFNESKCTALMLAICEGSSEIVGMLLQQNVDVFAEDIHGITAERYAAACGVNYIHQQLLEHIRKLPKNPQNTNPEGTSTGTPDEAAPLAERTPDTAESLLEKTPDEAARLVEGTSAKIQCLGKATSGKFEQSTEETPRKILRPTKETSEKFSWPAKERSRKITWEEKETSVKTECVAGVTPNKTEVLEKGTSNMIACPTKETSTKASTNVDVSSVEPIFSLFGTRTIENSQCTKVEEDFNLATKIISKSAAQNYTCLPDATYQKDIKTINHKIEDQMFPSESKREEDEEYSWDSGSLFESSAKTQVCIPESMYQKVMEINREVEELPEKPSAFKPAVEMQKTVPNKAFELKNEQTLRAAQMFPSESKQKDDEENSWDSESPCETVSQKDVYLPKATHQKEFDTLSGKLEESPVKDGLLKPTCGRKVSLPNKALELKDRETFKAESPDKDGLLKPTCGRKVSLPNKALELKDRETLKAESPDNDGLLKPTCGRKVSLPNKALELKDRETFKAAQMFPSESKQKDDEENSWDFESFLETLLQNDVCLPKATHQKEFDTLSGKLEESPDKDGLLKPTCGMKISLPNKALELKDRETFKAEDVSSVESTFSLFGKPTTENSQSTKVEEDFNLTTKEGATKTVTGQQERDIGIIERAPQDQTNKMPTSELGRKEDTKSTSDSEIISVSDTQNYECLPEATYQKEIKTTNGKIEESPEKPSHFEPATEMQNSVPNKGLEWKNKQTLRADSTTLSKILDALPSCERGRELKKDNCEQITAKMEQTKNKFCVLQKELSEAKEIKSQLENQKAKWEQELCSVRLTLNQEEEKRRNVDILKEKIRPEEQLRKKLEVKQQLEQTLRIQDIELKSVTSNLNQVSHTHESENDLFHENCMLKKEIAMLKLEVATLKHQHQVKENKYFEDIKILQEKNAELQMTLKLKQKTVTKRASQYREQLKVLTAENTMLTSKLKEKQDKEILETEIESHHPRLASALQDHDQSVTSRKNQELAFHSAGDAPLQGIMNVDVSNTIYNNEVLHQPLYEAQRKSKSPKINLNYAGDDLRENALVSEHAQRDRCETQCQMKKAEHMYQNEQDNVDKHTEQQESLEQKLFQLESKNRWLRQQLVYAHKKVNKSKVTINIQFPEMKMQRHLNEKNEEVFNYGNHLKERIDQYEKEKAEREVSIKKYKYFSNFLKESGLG
Sequence of UniProt Q13155 (Q13155 whole entry, looked up): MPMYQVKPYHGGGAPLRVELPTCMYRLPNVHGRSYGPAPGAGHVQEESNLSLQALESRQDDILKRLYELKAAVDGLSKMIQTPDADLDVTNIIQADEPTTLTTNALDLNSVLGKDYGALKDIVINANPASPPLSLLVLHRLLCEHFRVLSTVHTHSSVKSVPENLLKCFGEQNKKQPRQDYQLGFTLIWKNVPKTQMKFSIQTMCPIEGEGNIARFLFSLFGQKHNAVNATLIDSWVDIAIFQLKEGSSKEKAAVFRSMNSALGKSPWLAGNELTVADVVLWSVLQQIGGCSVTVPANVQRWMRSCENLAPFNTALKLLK
Sequence of UniProt P04083 (P04083 whole entry, looked up): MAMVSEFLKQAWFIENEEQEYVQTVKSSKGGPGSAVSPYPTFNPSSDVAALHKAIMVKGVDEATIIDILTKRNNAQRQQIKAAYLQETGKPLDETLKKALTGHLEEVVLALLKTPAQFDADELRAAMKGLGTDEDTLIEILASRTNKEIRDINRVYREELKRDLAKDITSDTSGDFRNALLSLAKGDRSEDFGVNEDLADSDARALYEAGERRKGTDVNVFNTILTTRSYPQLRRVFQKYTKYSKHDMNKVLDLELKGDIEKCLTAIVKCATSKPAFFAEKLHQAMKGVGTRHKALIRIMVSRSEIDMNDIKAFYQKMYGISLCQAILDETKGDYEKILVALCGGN
Sequence of UniProt P54886 (P54886 whole entry, looked up): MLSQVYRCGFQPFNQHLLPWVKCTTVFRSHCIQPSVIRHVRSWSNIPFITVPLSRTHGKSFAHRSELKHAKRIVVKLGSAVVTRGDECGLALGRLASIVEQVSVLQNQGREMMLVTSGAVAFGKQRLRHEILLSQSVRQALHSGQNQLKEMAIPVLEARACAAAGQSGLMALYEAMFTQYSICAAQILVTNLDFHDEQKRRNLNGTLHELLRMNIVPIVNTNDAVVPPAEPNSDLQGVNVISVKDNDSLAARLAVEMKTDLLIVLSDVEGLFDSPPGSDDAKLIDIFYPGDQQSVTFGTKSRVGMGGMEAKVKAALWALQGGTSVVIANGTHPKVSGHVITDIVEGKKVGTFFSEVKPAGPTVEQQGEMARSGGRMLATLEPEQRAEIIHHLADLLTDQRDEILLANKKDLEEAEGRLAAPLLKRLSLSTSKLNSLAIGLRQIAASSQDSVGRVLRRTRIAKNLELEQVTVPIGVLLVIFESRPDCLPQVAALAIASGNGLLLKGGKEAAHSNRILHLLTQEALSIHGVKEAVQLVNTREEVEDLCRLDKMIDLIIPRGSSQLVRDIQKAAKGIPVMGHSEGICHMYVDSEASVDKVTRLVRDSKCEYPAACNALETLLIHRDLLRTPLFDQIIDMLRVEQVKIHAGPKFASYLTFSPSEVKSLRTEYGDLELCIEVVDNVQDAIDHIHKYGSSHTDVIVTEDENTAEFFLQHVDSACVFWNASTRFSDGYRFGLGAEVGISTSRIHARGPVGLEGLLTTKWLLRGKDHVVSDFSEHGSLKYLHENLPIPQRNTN
Sequence of UniProt Q3SXY8 (Q3SXY8 whole entry, looked up): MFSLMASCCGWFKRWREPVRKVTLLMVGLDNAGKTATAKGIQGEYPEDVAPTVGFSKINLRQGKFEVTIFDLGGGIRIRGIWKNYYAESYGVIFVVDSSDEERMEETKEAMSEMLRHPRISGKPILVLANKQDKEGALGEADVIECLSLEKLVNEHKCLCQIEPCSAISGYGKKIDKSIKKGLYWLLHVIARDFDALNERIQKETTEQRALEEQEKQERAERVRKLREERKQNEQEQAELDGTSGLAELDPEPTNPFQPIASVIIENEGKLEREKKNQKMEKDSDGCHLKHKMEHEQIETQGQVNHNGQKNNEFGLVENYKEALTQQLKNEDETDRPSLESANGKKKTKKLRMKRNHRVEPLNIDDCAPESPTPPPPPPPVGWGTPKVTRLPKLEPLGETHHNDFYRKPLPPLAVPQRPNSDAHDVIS
Sequence of UniProt Q2VPB7 (Q2VPB7 whole entry, looked up): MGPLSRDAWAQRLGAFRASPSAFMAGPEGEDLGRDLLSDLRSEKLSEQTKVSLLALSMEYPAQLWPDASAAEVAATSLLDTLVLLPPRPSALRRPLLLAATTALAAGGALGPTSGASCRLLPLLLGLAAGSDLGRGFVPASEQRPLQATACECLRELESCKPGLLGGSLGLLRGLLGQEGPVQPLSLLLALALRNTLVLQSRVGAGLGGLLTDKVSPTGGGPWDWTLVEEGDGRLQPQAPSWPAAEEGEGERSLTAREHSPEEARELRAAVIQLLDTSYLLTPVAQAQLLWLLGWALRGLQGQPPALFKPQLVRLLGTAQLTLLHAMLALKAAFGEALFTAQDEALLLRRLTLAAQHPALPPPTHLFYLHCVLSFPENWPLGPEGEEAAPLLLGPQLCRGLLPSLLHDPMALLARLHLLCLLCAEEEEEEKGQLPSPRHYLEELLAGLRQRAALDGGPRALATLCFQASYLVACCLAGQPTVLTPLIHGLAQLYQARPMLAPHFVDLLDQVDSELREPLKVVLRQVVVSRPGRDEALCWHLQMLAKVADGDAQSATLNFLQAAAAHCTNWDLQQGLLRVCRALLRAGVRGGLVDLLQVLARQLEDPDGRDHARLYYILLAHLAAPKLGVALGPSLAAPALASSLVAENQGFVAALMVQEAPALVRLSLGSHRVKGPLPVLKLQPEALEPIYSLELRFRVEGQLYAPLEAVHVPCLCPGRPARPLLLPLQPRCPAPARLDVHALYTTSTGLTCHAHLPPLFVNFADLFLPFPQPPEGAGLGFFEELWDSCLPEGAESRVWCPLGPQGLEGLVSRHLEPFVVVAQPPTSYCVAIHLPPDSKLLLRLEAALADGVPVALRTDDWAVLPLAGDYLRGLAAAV
Sequence of UniProt P52895 (P52895 whole entry, looked up): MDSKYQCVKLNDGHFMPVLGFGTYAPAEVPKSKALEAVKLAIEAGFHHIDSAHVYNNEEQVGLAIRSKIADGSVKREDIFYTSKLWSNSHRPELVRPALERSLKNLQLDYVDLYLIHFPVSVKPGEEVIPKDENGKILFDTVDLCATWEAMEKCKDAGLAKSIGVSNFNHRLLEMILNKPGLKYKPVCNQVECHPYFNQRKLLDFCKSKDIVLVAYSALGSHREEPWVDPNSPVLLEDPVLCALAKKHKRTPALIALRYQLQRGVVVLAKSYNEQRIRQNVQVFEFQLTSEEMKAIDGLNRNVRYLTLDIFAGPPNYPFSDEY

Target | log2 fold change (erlotinib) | log2 fold change [1] | log2 fold change [2] | log2 fold change [3] | log2 fold change [4] | log2 fold change [5] | log2 fold change [6] | log2 fold change [7] | log2 fold change [8] | log2 fold change (IRAK-1-4 Inhibitor I) | log2 fold change (ibrutinib) | log2 fold change [9] | log2 fold change (ralimetinib) | log2 fold change [10] | log2 fold change [11] | log2 fold change [12] | log2 fold change [13] | log2 fold change [14] | log2 fold change [15] | log2 fold change [16]
AKR1C2 (UniProt P52895) | 0.03 | -0.167 | 0.005 | 0.015 | 0.006 | 0.013 | -0.046 | -0.033 | 0.006 | -0.024 | 0.031 | 0.021 | -0.043 | -0.035 | 0.025 | -0.025 | 0.038 | -0.013 | 0.018 | 0.019
ACACB (UniProt O00763) | 0.042 | 0.097 | -0.025 | 0.018 | -0.02 | -0.01 | -0.008 | -0.005 | 0.015 | 0.025 | 0.051 | 0.018 | 0.069 | 0.032 | 0.014 | -0.036 | 0.015 | 0.021 | 0.052 | 0.022
ANXA1 (UniProt P04083) | -0.012 | 0.013 | 0.015 | 0.014 | -0.009 | -0.008 | -0.021 | 0.003 | 0.016 | -0.013 | -0.001 | 0.007 | -0.003 | 0.007 | 0.005 | -0.01 | 0.03 | -0.024 | 0.025 | -0.003
ACTG1 (UniProt I3L4N8) | 0.118 | 0.163 | -0.016 | 0.029 | -0.2 | 0.054 | -0.207 | -0.142 | -0.143 | -0.013 | 0.191 | 0.053 | -0.019 | 0.065 | -0.184 | 0.038 | -0.677 (active) | -0.181 | -0.006 | 0.033
ABI1 isoform 6 (UniProt Q8IZP0) |  |  |  |  |  |  |  | -0.167 | 0.213 |  |  | -0.034 |  |  |  |  |  |  |  | -0.028
ANKRD30B (UniProt Q9BXX2) | 0.077 | 0.106 | -0.053 | -0.115 | 0.005 | -0.032 | -0.047 | -0.006 | 0.124 | 0.095 | -0.063 | -0.086 | -0.007 | -0.16 | 0.038 | -0.098 | -0.064 |  | 0.024 | -0.167
AP5B1 (UniProt Q2VPB7) | 0.006 |  | -0.05 |  | -0.069 | 0.014 |  | 0.073 | 0.046 | 0.03 | 0.112 | -0.037 | -0.04 | -0.072 | 0.011 | 0.021 | -0.067 | -0.08 | 0.036 | -0.006
ALDH18A1 isoform 2 (UniProt P54886) |  | -0.298 |  | -0.142 |  | 0.092 | -0.05 |  |  | 0.046 |  |  | -0.308 | -0.245 |  |  | -0.378 | 0.03 | 0.19 | 
AIMP2 isoform 2 (UniProt Q13155) |  |  |  |  | 0.056 | 0.061 |  |  |  | 0.006 | -0.28 | 0.064 | 0.061 | -0.036 |  |  |  | 0.089 | 0.023 | 0
ARL13B (UniProt Q3SXY8) | 0.043 | 0.06 | -0.195 | -0.039 | 0.118 | -0.033 | 0.094 |  |  | 0.038 | -0.001 | -0.033 | 0.058 | -0.032 | 0.081 |  | -0.002 | 0.047 | -0.068 | 0.077
